“And” between values parts separate entries of the source, which are not always exact repeats. Equal entries are not always repeated. Records with an inconclusive call do not appear. Where a call stands in place of a potency, no number is given. Some compounds were tested as several samples or in several runs, with calls that do not always agree. The source made the active and inactive calls. Unless noted, the call rests on the fitted dose curve; in most records, active means well fitted cell-killing curve with a large enough effect in the repeat runs; inconclusive means weak or mixed curves, or effect the other way; inactive means no such curve, though single readings can be large or run the other way.
Biological target: Glucocorticoid receptor (Homo sapiens) (UniProt P04150)
Sequence (P04150 whole entry, looked up): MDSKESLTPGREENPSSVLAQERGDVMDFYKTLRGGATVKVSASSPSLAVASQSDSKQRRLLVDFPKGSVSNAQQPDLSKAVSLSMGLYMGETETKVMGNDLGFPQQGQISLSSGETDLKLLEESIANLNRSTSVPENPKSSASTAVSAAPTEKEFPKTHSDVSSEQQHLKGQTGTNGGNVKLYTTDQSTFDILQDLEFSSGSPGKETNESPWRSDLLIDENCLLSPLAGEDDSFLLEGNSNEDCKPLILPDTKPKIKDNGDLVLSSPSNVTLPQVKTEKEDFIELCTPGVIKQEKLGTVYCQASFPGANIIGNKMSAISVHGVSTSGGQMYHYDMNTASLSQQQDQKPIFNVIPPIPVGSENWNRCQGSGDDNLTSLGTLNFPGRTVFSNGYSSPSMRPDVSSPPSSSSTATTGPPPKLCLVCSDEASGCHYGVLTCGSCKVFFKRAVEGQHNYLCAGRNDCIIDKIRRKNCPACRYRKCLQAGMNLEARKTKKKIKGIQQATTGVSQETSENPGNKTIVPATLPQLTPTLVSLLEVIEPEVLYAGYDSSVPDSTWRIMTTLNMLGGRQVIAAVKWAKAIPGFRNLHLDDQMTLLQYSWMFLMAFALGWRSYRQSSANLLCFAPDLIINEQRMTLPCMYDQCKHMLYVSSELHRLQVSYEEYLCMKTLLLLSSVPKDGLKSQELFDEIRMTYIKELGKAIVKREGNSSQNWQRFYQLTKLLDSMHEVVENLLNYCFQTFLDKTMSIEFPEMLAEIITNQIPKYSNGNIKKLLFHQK
Assay: qHTS assay to identify small molecule antagonists of the glucocorticoid receptor (GR) signaling pathway (AID 720692; active means well fitted inhibition curve with a large enough effect in the signal ratio in the repeat runs, not every such curve was filed as active; the % refers to the signal ratio; further: potency means the concentration at half of the fitted maximal effect)
Details: GR-bla HeLa, beta-lactamase FRET ratio, dexamethasone-stimulated, 18 h; series mostly up to 58.5 µM
Procedure, shortened: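 GR-bla HeLa cells carrying a GRE-driven beta-lactamase reporter received compound after 4 h plating, then dexamethasone (5 nM final). After 18 h at 37C, the FRET substrate was loaded for 2 h at room temperature and fluorescence read.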

Structure (SMILES)	Potency
CC(C)(C)C(=O)CCl	inactive
C=C(C)C(=O)OCC(CC)CCCC (stereo not drawn)	inactive
CC[N+](=O)[O-]	inactive
COP(=S)(OC)Oc1ccc(SC)c(C)c1	inactive
Nc1nc(N)nc(NC2CC2)n1	inactive
CCNc1nc(Cl)nc(NC(C)C)n1	inactive
Cc1ccc(O)c(C)c1	inactive
Sc1ccccc1	inactive
OCCCCO	inactive
CNC(=O)O/N=C/C(C)(C)S(C)(=O)=O	inactive
c1ccc2c(c1)CCCC2	inactive
C[C@]12CC[C@H](O)CC1=CC[C@@H]1[C@@H]2CC[C@]2(C)C(=O)CC[C@@H]12	43.7 µM (active) and 43.6 µM (active)
CN1C(=O)CCS(=O)(=O)C1c1ccc(Cl)cc1 (stereo not drawn)	inactive
OCC(O)CCl (stereo not drawn)	inactive
Cc1ccc(N=C=O)cc1N=C=O	inactive
C[C@H]1C(=O)O[C@@H]2CCN3CC=C(COC(=O)[C@](C)(O)[C@]1(C)O)[C@H]23	inactive
CN(C)CCC#N	inactive
Nc1ncc([N+](=O)[O-])s1	inactive

Tested on: not listed separately
Assay: qHTS assay to identify small molecule antagonists of the glucocorticoid receptor (GR) signaling pathway - cell viability counter screen (AID 720693); further: nearly all actives have a fitted effect of over 55% in size
Details: GR-bla HeLa viability, CellTiter-Glo luminescence, 18 h, with 5 nM dexamethasone present; series mostly up to 58.5 µM

Structure (SMILES)	Potency
CCSC(=O)N1CCCCCC1	inactive
O=C(O)Cc1ccccc1	inactive
CN(C)C(=O)C(c1ccccc1)c1ccccc1	inactive
C/C=C/c1ccc2c(c1)OCO2	inactive
OCCCCO	inactive
Cc1cc(Cl)ccc1OC(C)C(=O)O (stereo not drawn)	inactive
Nc1cccc(Cl)c1	inactive
Nc1cc(Cl)cc(Cl)c1	inactive
CNC(=O)O/N=C/C(C)(C)S(C)(=O)=O	inactive
CN(C)C(=O)Nc1cccc(C(F)(F)F)c1	inactive
N#Cc1ccccn1	inactive
OCC(O)CCl (stereo not drawn)	inactive
CNC(=O)Oc1cccc2ccccc12	inactive
Nc1ncc([N+](=O)[O-])s1	inactive

Tested on: not listed separately
Assay: qHTS assay for identifying genotoxic compounds that show differential cytotoxicity against isogenic chicken DT40 cell lines with known DNA damage response pathways - wild type cell line (AID 743012); further: nearly all actives have a fitted effect of over 60% in size; further: potency means the concentration at half of the fitted maximal effect
Details: DT40 wild type chicken cells viability, CellTiter-Glo, 40 h; series mostly up to 68.4 µM
Procedure, shortened: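 Wild-type DT40 cells (300/well) exposed to compounds for 40 hours at 37 C/5% CO2. Viability read by CellTiter-Glo luminescence after 30 min at room temperature.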

Structure (SMILES)	Potency
CCSC(=O)N1CCCCCC1	inactive
CC(C)(C)C(=O)CCl	inactive
C=C(C)C(=O)OCC(CC)CCCC (stereo not drawn)	inactive
CC[N+](=O)[O-]	inactive
O=C(O)Cc1ccccc1	inactive
COP(=S)(OC)Oc1ccc(SC)c(C)c1	54.5 µM (active)
Nc1nc(N)nc(NC2CC2)n1	inactive
CCNc1nc(Cl)nc(NC(C)C)n1	inactive
Nc1ccc(N)cc1	54.7 µM (active)
Cc1ccc(O)c(C)c1	inactive
CN(C)C(=O)C(c1ccccc1)c1ccccc1	inactive
C/C=C/c1ccc2c(c1)OCO2	inactive
Sc1ccccc1	inactive
Oc1c(Br)cc(Br)cc1Br	inactive
OCCCCO	inactive
Cc1cc(Cl)ccc1OC(C)C(=O)O (stereo not drawn)	inactive
Nc1cccc(Cl)c1	inactive
Nc1cc(Cl)cc(Cl)c1	inactive
CNC(=O)O/N=C/C(C)(C)S(C)(=O)=O	inactive
CN(C)C(=O)Nc1cccc(C(F)(F)F)c1	inactive
c1ccc2c(c1)CCCC2	inactive
C[C@]12CC[C@H](O)CC1=CC[C@@H]1[C@@H]2CC[C@]2(C)C(=O)CC[C@@H]12	29.8 µM (active)
CN1C(=O)CCS(=O)(=O)C1c1ccc(Cl)cc1 (stereo not drawn)	inactive
N#Cc1ccccn1	inactive
OCC(O)CCl (stereo not drawn)	inactive
Cc1ccc(N=C=O)cc1N=C=O	inactive
C[C@H]1C(=O)O[C@@H]2CCN3CC=C(COC(=O)[C@](C)(O)[C@]1(C)O)[C@H]23	inactive
CN(C)CCC#N	inactive
Nc1ncc([N+](=O)[O-])s1	inactive
C=CCN=C=S	inactive

Tested on: not listed separately
Assay: qHTS assay for identifying genotoxic compounds that show differential cytotoxicity against isogenic chicken DT40 cell lines with known DNA damage response pathways - Rev3 mutant cell line (AID 743014); further: nearly all actives have a fitted effect of over 55% in size; further: potency means the concentration at half of the fitted maximal effect
Details: chicken DT40 Rev3-/- viability, CellTiter-Glo, 40 h; series mostly up to 68.4 µM

Structure (SMILES)	Potency
CCSC(=O)N1CCCCCC1	inactive
CC(C)(C)C(=O)CCl	inactive
C=C(C)C(=O)OCC(CC)CCCC (stereo not drawn)	inactive
CC[N+](=O)[O-]	inactive
O=C(O)Cc1ccccc1	inactive
COP(=S)(OC)Oc1ccc(SC)c(C)c1	inactive
Nc1nc(N)nc(NC2CC2)n1	inactive
CCNc1nc(Cl)nc(NC(C)C)n1	inactive
Nc1ccc(N)cc1	19.4 µM (active) and 54.5 µM (active)
Cc1ccc(O)c(C)c1	inactive
CN(C)C(=O)C(c1ccccc1)c1ccccc1	inactive
C/C=C/c1ccc2c(c1)OCO2	inactive
Sc1ccccc1	inactive
Oc1c(Br)cc(Br)cc1Br	inactive
OCCCCO	inactive
Cc1cc(Cl)ccc1OC(C)C(=O)O (stereo not drawn)	inactive

Structure (SMILES)	Potency
Nc1cccc(Cl)c1	inactive
Nc1cc(Cl)cc(Cl)c1	inactive
CNC(=O)O/N=C/C(C)(C)S(C)(=O)=O	inactive
CN(C)C(=O)Nc1cccc(C(F)(F)F)c1	inactive
c1ccc2c(c1)CCCC2	inactive
C[C@]12CC[C@H](O)CC1=CC[C@@H]1[C@@H]2CC[C@]2(C)C(=O)CC[C@@H]12	26.6 µM (active) and 68.7 µM (active) and 54.5 µM (active)
CN1C(=O)CCS(=O)(=O)C1c1ccc(Cl)cc1 (stereo not drawn)	inactive
N#Cc1ccccn1	inactive
OCC(O)CCl (stereo not drawn)	inactive
Cc1ccc(N=C=O)cc1N=C=O	inactive
C[C@H]1C(=O)O[C@@H]2CCN3CC=C(COC(=O)[C@](C)(O)[C@]1(C)O)[C@H]23	inactive and 15.4 µM (active)
CNC(=O)Oc1cccc2ccccc12	inactive
CN(C)CCC#N	inactive
Nc1ncc([N+](=O)[O-])s1	inactive
C=CCN=C=S	62.5 µM (active)

— PubChem BioAssay (Tox21)
